The values below come from PubChem BioAssay (Tox21).

Inconclusive results are not listed. Unmarked numbers belong to inactive results. Activity calls are given as the source filed them. Unless noted, calls follow the shape of the dose curve; as a rule, active = well fitted curve in the direction sought with a large enough effect in the repeat runs; inconclusive = weak or mixed curves; inactive = no such curve, though single readings can be large; an effect the other way counts as inactive or inconclusive.

Experiment [1] can be described thus: qHTS assay to identify small molecule agonists of the RXR signaling pathway - cell viability counter screen (AID 1159529).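 Also: HEK 293T cells carrying an RXR-alpha UAS beta-lactamase reporter; series mostly up to about 77 µM; nearly all actives have a fitted effect of over 50% in size.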 An outline of the steps:
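Steps: seed RXR-alpha-UAS-bla HEK 293T cells in assay medium containing 2% charcoal-stripped FBS; incubate 5 hr; add compounds in DMSO; incubate 16 hr at 37 C; after the bla read, add CellTiter-Glo and read luminescence at 30 min.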

The nature of experiment [2]: qHTS assay to identify small molecule antagonists of the retinoid acid receptor (RAR) signaling pathway - cell viability counter screen (AID 1159551). Also: nearly all actives have a fitted effect of over 35% in size. An outline of the steps:
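In this counter screen, the RARE-luciferase line C3RL4 was exposed for 6 h at 37 C and 5% CO2 to compounds with retinol at 1 uM final. Cellular ATP, read by luminescence, served as the viability measure.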
(In qHTS, concentration-response curves come from the screen itself.)

The nature of experiment [3]: qHTS assay to identify small molecule antagonists of the retinoic acid receptor (RAR) signaling pathway (AID 1159552; also: nearly all actives have a fitted effect of over 50% in size). The method in brief:
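Retinol at 1 uM final stimulated RARE-luciferase expression in C3RL4 cells exposed to test compounds for 6 hr at 37 C. Reduced luminescence, read 30 min after detection reagent, indicated pathway antagonism.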

Experiment [4] can be described thus: qHTS assay to identify small molecule agonists of the retinoic acid receptor (RAR) signaling pathway (AID 1159553). The method in brief:
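In this cell-based screen, 1,000 C3RL4 cells per well were cultured overnight, dosed with test chemicals in DMSO for 6 hr, and assessed for RARE luciferase luminescence.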

A short description of experiment [5]: qHTS assay to identify small molecule antagonists of the estrogen related receptor (ERR) signaling pathway from Tox21 library - cell viability counter screen (AID 1224834). Also: nearly all actives have a fitted effect of over 30% in size. An outline of the steps:
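Counter screen run in ERR cells (2,000 cells/well): cells pre-incubated 6 h, then treated with compounds for 17.5 h at 37 C. Fluorescence was read 30 min after CellTiter-Fluor addition.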

Experiment [6] in a line: qHTS assay to identify small molecule agonists of the constitutive androstane receptor (CAR) signaling pathway - cell viability counter screen (AID 1224836). Also: series mostly up to about 92 µM; nearly all actives have a fitted effect of over 45% in size. An outline of the steps: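 Cells were seeded and incubated 4 hrs. Compounds were added across 15 concentrations together with PK11195 at 0.75 uM final. Plates were incubated 23 hrs at 37 C. CellTiter-Fluor was added and fluorescence measured.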

Experiment [7] can be described thus: qHTS assay to identify small molecule antagonists of the estrogen related receptor signaling pathway with the pleiotropic PPARgamma coactivator (PGC) from Tox21 10K library - cell viability counter screen (AID 1224840; active = well fitted cell-killing curve with a large enough effect in the repeat runs, not every such curve was filed as active; also: nearly all actives have a fitted effect of over 40% in size). The method in brief:
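Readout: fluorescence intensity from CellTiter-Fluor after 30 min at 37 C/5% CO2. Preceded by 17.5 h treatment of PGC/ERR cells with DMSO-dissolved compounds, added 6 h post-seeding.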

The target in experiment [8] is Thyrotropin receptor (Homo sapiens) (UniProt P16473). Briefly: qHTS assay to identify small molecule agonists of the thyroid stimulating hormone receptor (TSHR) signaling pathway (AID 1224843; calls by dose curve; also: nearly all actives have a fitted effect of over 45% in size). An outline of the steps:
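Using 15 concentrations per compound in triplicate, cAMP production was monitored in TSHR-HEK293 cells after 30 min compound incubation at RT; HTRF reagents followed, with fluorescence intensity recorded after 1 h.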

Experiment [9] concerns the target Luciferin 4-monooxygenase (Photinus pyralis) (UniProt P08659). Briefly: qHTS assay to identify small molecule inhibitors of firefly luciferase (AID 1224835). Also: series mostly up to about 120 µM; nearly all actives have a fitted effect of over 25% in size. An outline of the steps:
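Quantitative HTS format; KM concentrations of both substrates. Purified P. pyralis FLuc activity quantified from luminescence images.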

Experiment [10] can be described thus: qHTS assay to identify small molecule antagonists of the constitutive androstane receptor (CAR) signaling pathway - cell viability counter screen (AID 1224837). Also: series mostly up to about 92 µM; nearly all actives have a fitted effect of over 45% in size. An outline of the steps:
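CITCO at 50 nM final was added alongside compounds (15 concentrations) to double-stable hCAR/CYP2B6-2.2kb HepG2 cells. Following 23 hr at 37 C, cell viability was quantified by CellTiter-Fluor fluorescence intensity.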

In experiment [11] the target is Nuclear receptor subfamily 1 group I member 3 (Homo sapiens) (UniProt Q14994). Briefly: qHTS assay to identify small molecule antagonists of the constitutive androstane receptor (CAR) signaling pathway (AID 1224838). Also: nearly all actives have a fitted effect of over 40% in size. The method in brief: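 Inhibition of CITCO-driven (50 nM final) CYP2B6 reporter expression is measured in HepG2 cells stably carrying hCAR. Fifteen compound concentrations are applied for 24 h at 37 C, followed by luciferase luminescence.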
Chain of Nuclear receptor subfamily 1 group I member 3 (Homo sapiens) (Q14994 whole entry, looked up): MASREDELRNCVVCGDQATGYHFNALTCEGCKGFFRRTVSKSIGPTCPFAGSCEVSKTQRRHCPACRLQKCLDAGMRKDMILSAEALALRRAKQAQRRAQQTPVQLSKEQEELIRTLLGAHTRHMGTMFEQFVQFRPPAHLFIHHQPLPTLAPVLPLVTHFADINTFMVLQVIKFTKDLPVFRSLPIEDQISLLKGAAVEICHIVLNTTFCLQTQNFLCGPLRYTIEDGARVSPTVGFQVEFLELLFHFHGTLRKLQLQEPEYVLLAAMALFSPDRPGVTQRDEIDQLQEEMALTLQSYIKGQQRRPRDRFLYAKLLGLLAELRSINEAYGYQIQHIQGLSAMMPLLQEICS

Experiment [12] can be described thus: qHTS assay to identify small molecule antagonists of the estrogen related receptor signaling pathway with the pleiotropic PPARgamma coactivator (PGC) from Tox21 10K library (AID 1224841; call rule not given here; also: series mostly up to about 92 µM; actives are mostly falling curves and most rising ones were filed inactive; nearly all actives have a fitted effect of over 50% in size). An outline of the steps:
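One-Glo luminescence, measured after half an hour at room temperature, quantified reporter output of PGC/ERR cells. These had been plated at 2,000 per well, incubated 6 h, dosed with compounds in DMSO, then kept 18 h at 37 C.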

The nature of experiment [13]: qHTS assay to identify small molecule agonists of the estrogen related receptor signaling pathway with the pleiotropic PPARgamma coactivator (PGC) from Tox21 10K library (AID 1224842). Also: nearly all actives have a fitted effect of over 15% in size. An outline of the steps: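 PGC/ERR reporter cells (NTP line) were seeded 2,000 per well, rested 6 h at 37 C/5% CO2, then pin-dosed with compounds in DMSO for 18 h at 37 C; luciferase read by One-Glo luminescence after 30 min at room temperature.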

Experiment [14] is described as follows: qHTS assay to identify small molecule antagonists of the estrogen related receptor (ERR) signaling pathway - cell viability counter screen (AID 1224818). Also: series mostly up to about 46 µM. The method in brief:
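Viability of ERR cells, CellTiter-Fluor fluorescence; 17.5 h compound exposure at 37 C, DMSO vehicle; 30 min reagent incubation at 37 C/5% CO2.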

Experiment [15] is described as follows: qHTS assay to identify small molecule antagonists of the estrogen related receptor (ERR) signaling pathway (AID 1224819;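 also: luminescence from an ERR-driven luciferase reporter measured with One-Glo reagent; series mostly up to about 46 µM; nearly all actives have a fitted effect of over 50% in size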). An outline of the steps: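 Seed ERR cells 2,000/well; rest 6 h at 37 C/5% CO2; pin compounds in DMSO; incubate 18 h at 37 C; add One-Glo; wait 30 min at room temperature; measure luminescence.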
Experiment [16] is described as follows: qHTS assay to identify small molecule agonists of the estrogen related receptor (ERR) signaling pathway (AID 1224820). An outline of the steps: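 Following a 6 h settling period, 2,000 ERR cells per well receive DMSO-dissolved compounds by pin tool and incubate 18 h at 37 C; agonist activity is scored from One-Glo luminescence read 30 min post-addition.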

Experiment [17] concerns estrogen-related receptor alpha (ERRalpha) with PGC-1alpha coactivator, human. Briefly: qHTS assay to identify small molecule antagonists of the estrogen related receptor signaling pathway with the pleiotropic PPARgamma coactivator (PGC) (AID 1224821; calls by dose curve). The method in brief: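 Screening used NTP's PGC/ERR cells, dosed via pin tool with compound in DMSO alongside positive and negative controls. After 18 h at 37 C, One-Glo reagent sat 30 min at room temperature before luminescence detection.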

Experiment [18] in a line: qHTS assay to identify small molecule agonists of the estrogen related receptor signaling pathway with the pleiotropic PPARgamma coactivator (PGC) (AID 1224823). An outline of the steps:
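In this quantitative high-throughput screen, an 18 h, 37 C treatment of PGC/ERR cells with compounds in DMSO preceded a One-Glo luminescence read taken after 30 min at room temperature.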

For experiment [19], the target named is Nuclear receptor subfamily 1 group I member 3 (Homo sapiens) (UniProt Q14994). Briefly: qHTS assay to identify small molecule agonists of the constitutive androstane receptor (CAR) signaling pathway (AID 1224839). Also: nearly all actives have a fitted effect of over 15% in size. Also: potency is read from the fitted curve at half-maximal effect. As to activation: series mostly up to about 92 µM. An outline of the steps: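 Cells were plated and incubated 4 hrs, then dosed with compounds at 15 concentrations. PK11195 was added to 0.75 uM final. After 24 hrs at 37 C, luciferase luminescence was measured.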
% is scaled to controls: 0 for no effect and ±100 for the full control effect.

Chain of Thyrotropin receptor (Homo sapiens) (P16473 whole entry, looked up): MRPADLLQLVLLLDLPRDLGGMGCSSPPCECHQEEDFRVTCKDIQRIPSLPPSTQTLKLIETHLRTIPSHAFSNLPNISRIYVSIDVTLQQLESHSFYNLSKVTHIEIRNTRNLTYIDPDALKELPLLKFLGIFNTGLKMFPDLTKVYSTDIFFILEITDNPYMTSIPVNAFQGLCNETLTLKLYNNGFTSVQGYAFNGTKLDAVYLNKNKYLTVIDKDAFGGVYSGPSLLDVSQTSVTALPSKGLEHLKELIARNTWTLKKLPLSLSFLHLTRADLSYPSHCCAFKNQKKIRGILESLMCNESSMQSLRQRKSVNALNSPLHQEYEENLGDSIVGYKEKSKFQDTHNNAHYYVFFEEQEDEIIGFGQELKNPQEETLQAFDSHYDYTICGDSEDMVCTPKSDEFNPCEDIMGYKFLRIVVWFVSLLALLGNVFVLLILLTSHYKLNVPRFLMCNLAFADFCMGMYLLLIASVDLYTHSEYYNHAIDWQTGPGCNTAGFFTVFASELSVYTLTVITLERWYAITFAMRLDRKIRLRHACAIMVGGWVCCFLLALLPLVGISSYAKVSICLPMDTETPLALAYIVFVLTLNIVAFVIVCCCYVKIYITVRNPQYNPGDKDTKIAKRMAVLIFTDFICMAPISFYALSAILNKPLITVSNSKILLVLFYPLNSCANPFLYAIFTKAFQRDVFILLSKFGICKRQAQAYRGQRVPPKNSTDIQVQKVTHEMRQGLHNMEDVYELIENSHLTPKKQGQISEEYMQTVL
Chain of Luciferin 4-monooxygenase (Photinus pyralis) (P08659 whole entry, looked up): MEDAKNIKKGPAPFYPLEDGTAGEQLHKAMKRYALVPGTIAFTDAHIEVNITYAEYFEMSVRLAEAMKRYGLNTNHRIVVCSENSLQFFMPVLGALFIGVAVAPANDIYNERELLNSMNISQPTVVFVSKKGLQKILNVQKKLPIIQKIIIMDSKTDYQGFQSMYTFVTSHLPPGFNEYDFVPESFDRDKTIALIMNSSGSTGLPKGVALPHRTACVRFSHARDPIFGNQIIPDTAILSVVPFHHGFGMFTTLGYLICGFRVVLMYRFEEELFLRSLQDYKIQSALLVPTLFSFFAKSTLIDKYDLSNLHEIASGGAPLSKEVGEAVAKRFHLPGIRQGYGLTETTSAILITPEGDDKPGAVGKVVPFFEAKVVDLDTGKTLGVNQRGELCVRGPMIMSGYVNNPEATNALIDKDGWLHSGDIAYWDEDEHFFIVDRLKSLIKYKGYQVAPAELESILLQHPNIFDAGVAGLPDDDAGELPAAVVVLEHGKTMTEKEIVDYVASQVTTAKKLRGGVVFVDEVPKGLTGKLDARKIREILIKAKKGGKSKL

Consider `COCCOCCOCCOCCOC`, for which the Potency result in [1], in experiment [2], in [3], in experiment [4], in experiment [5] and in experiment [6] was “inactive” each time. In addition, the Potency entry in [7] and in experiment [8] was “inactive” each time.

Consider `Cc1cccc(OCCOc2cccc(C)c2)c1`, for which the Potency entry in experiment [1], in [2], in experiment [3], in [5], in experiment [9] and in experiment [6] was “inactive” each time. The Potency entry in experiment [10], in [11], in [7], in experiment [12] and in experiment [13] was “inactive” in each case.

On to `CCN(CCO)CCCC(C)Nc1ccnc2cc(Cl)ccc12` (stereo unspecified), for which the activity change, negative = cytotoxicity is -6.26% [at 6.97 µM] in experiment [1], 0.797% [at 8.39 µM] in [2] and -10.3% [at 8.39 µM] in experiment [10]. Further, the activity, negative = inhibition in experiment [3] was -1.6% [at 8.39 µM]. For the same compound, the activation in experiment [4] is 0.716% [at 8.36 µM]; in experiment [8], -1.08% [at 8.39 µM]. Moreover, the viability change, negative = cytotoxic in [5] was -2.66% [at 8.39 µM]; in experiment [7] it was 1.55% [at 8.39 µM].

In the case of `CN1CCC(=C2c3ccccc3C=Cc3ccccc32)CC1`, the Potency result in [1], in [2], in experiment [4], in [5], in [6] and in experiment [10] was “inactive” each time. Besides, the Potency result in [11], in [7], in [12], in experiment [13] and in [8] was “inactive” throughout. Further, the compound was classed as inactive in experiment [14], in [15], in [16], in [17] and in experiment [18].

In the case of `CC(C)CCCC(C)CCO` (stereo unspecified), the Potency result in [1], in experiment [2], in [3], in experiment [5], in experiment [9] and in [6] was “inactive” throughout. The Potency result in experiment [10], in [19] and in experiment [7] was “inactive” in each case.

Consider `Cc1nc2ccccc2n1Cc1ccc(Cl)cc1`, for which the Potency entry in experiment [1], in experiment [2], in experiment [3], in [5], in [9] and in experiment [6] was “inactive” throughout. The Potency entry in [11] and in experiment [7] was “inactive” in each case. Also, in experiment [19], the Potency was 11.9 µM (active).

For the compound `CC1(C)[C@H]2CC[C@]1(C)[C@H](O)C2`, the Potency entry in experiment [1], in experiment [2], in experiment [5], in [9], in experiment [6] and in experiment [10] was “inactive” throughout. The Potency entry in [11], in experiment [7] and in experiment [8] was “inactive” in each case.

For `O=S(=O)(O)c1ccc(O)c2ncccc12`, the Potency result in experiment [1], in experiment [2], in experiment [5], in experiment [9], in experiment [6] and in [10] was “inactive” throughout. The Potency entry in [7] and in experiment [8] was “inactive” each time.

As for `CC(=O)[C@@]1(O)CC[C@H]2[C@@H]3C[C@H](C)C4=CC(=O)CC[C@]4(C)[C@H]3CC[C@@]21C`, the Potency entry in [1], in [2], in experiment [5], in experiment [9], in [6] and in [7] was “inactive” in each case. For the same compound, the Potency result in [13] and in [8] was “inactive” in each case.
